# Compound activity deposited in PubChem by National Center for Advancing Translational Sciences (NCATS).
# Many of the other results were omitted from the sample, so hits are more common in it than they were.
# KDM5B inh: blocks human KDM5B histone demethylase activity; KDM5B demethylase, FDH-coupled NADH fluorescence (FDH is formaldehyde dehydrogenase); Potency, µM (highest dose often 57.7 µM), hits mostly inhibitors; Q9UGL1; AID 1347165; 220,000 compounds, 2.6% hits; active = well fitted inhibition curve with a large enough effect; note: 0% is about no effect; nearly all actives have a fitted effect of over 70% in size
#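 Here, H3K4me3 peptide (12.5 µM in substrate mix) is demethylated by KDM5BΔAP, 200 nM final, after 10 min compound exposure. Formaldehyde product is coupled through FDH (0.25 U/mL in mix) to NADH fluorescence; 30-min ΔRFU feeds dose-response curves.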
# An asterisk follows results filed as active; i = inactive. Potency is the fitted concentration of half-maximal effect.
SMILES,KDM5B inh
COc1ccc(Cc2nc3nccc(-c4cc(OC)c(OC)c(OC)c4)n3n2)cc1,14.1µM*
Cc1noc(C)c1CN1CCc2nc(C(=O)Nc3cccc(C(F)(F)F)c3)oc2CC1,25.1µM*
Cc1ccc(CC(=O)NC2CCC(C)CC2)cc1 (stereo not given),i
CC(Oc1ccccc1C#N)C(=O)NC1CC1 (stereo not given),i
Cc1cn2nc(C(=O)NC(C)c3ccc(F)cc3)cc2c(N2CCCC2)n1 (stereo not given),i
COc1ccccc1-c1nnc([C@H]2CCN(C(=O)c3ccccc3)C2)o1,i
O=C(O)C1CNCCN(CCOCc2ccccc2)C1 (stereo not given),i
Cc1cc(-c2cc3c(n(Cc4cccnc4)c2=O)CCN(C(=O)CCc2ccccc2)C3)ccc1F,25.1µM*
CC1(CCCCN2CCOCC2)COc2ccc(C(=O)NCc3cccc(F)c3)cc2N1 (stereo not given),28.2µM*
COc1ccc2oc(=O)c(-c3nc4ccc(C)cc4[nH]3)cc2c1,i
NC(=O)COC[C@@H]1CN(C(=O)CC2CCCCC2)C[C@H]1c1ccncc1,i
CCN(Cc1cccs1)C(=O)c1cccs1,i
Cn1cc(CN2Cc3c(cc(N4CCOCC4)nc3-c3cccnc3)C2=O)cn1,35.5µM*
Cc1ccc(NC(=O)c2cnc(N3CCCCC3)c3ccccc23)c(C)c1,i
CC(C)Cc1nc2nccc(-c3ccc4c(c3)OCCCO4)n2n1,28.2µM*
CN1CC2(CCN(C(=O)CCCc3ccccc3)CC2)CC1C(=O)N1CCOCC1 (stereo not given),i
CCCCN1CCOc2ccc(C(=O)NCc3ccccc3F)cc2C1,i
Cn1cccc1/C=N/N1CCN(Cc2ccccc2)CC1,i
CCNC(c1ccccc1)c1ccccc1,i
Cc1ccc2c(c1)nc1n2[C@@H](CN(Cc2ccc(C(=O)O)cc2)Cc2ccc(C(=O)O)cc2)COC1,i
Cc1ccc(OCc2nc(-c3ccccc3OCC(=O)N3CCCCCC3)no2)cc1,i
COc1ccc(C)cc1NC(=O)CCc1ccc2c(c1)CN(C(=O)C1CC1)CCO2,i
CNC(=O)NC(=O)C(C)N(C)CCCCc1ccccc1 (stereo not given),i
COc1ccc(NC(=O)Cn2c(N3CCC(C)CC3)nc(C)cc2=O)cc1,i
Cc1noc(C)c1-c1cc2cc(CN(C)C)oc2c(Nc2ccncn2)n1,i
SMILES,KDM5B inh
COC(=O)[C@H](Cc1ccc(OC)cc1)NC(=O)[C@@H]1CN(C(=O)NC(C)C)CCN1C(=O)C1CCCCC1,i
C[C@@H]1CN(C(=O)c2ccc3c(c2)NC(C)(CNc2ccccc2)CO3)C[C@H](C)O1 (stereo not given in full),i
Clc1cc(NCCOc2ccccc2)n2nccc2n1,i
O=C(NC1(C(F)(F)F)N=C(c2ccccc2)N(Cc2ccco2)C1=O)c1cccs1 (stereo not given),i
COc1ccc(C2(C)N(O)C(C)C(c3ccccc3)=[N+]2[O-])cc1 (stereo not given),i
CC[C@@H]1[C@@H](NC(=O)c2ccc(N3CCN(C)CC3)cc2)[C@@H]2CCO[C@H]12,i
NCc1ccccc1OC(F)F,i
CC(=O)c1cccc(NC(=O)C23CC4CC(CC(C4)C2)C3)c1,i
CN(C)c1cccc(C(=O)Nc2ccc(CC#N)cc2)c1,i
COC[C@@H]1CN(c2ncccn2)C[C@H]1C(=O)NCc1ccccc1OC,17.8µM*
Cc1ccc(C(=O)NC2CCN(c3cc(-c4ccccc4)[nH]n3)C2)cc1 (stereo not given),14.1µM*
CCC(C)(C)C1CCC(NC(=S)NCc2ccc(F)cc2)CC1 (stereo not given),i
O=C1CCN(Cc2cccnc2)CCCC(C(=O)NCCCN2CCOCC2)CCN1 (stereo not given),i
NC(=O)CCC(NC(=O)C1(c2ccccc2)CCCC1)C(N)=O (stereo not given),i
CN1C(=O)c2cccn2CC1CNC(=O)Nc1ccccc1 (stereo not given),i
Cn1nccc1CN1CC2(C1)NC(=O)c1ccccc1O2,i
Cc1nnc(-c2cc(-c3cccc(CO)c3)ccn2)n1Cc1ccccc1,i
O=c1[nH]c(C2CCCN(Cc3ccc(-c4ccccc4)cc3)C2)nc2ccc(F)cc12 (stereo not given),i
CN1C(=O)c2ccc(NC(=O)C[C@H]3NC(=O)c4ccccc4NC3=O)cc2C1=O,25.1µM*
CN(Cc1ccccc1)Cc1cn([C@H]2CO[C@H]3[C@@H]2OC[C@@H]3NC(=O)NCc2ccccc2)nn1,i
O=C(Nc1cccc2cccnc12)NC12CC3CC(CC(C3)C1)C2,i
COP(=O)(OC)c1nc(-c2cccc([N+](=O)[O-])c2)oc1NCc1ccccc1,i
CNS(=O)(=O)c1cc(C(=O)NCC2(c3ccccc3)CC2)cc(C)c1C,i
Cn1nc(C(=O)Nc2ccccc2C(=O)NC2CC2)c2ccccc2c1=O,i
CCCc1noc(-c2ccn3c(CNC(=O)c4ccco4)nnc3c2)n1,28.2µM*
SMILES,KDM5B inh
O=C(Cn1ccc2c(Br)cccc21)N1CCCC1,i
O=C(c1n[nH]c2c1CCCC2)N1CCc2c(nc3cc(-c4ccccc4)[nH]n3c2=O)C1,15.8µM*
O=C(Nc1ccncc1)c1ccc(SC(F)(F)F)cc1,i
COCCNC(=O)c1ccc(-c2ncc3cnc(-c4cccc(F)c4)cn23)cc1,35.5µM*
O=C(Nc1oc2ccccc2c(=O)c1-c1ccc(Cl)cc1)c1ccccc1,i
CCN(CC)C(=O)C[C@@H]1c2nc(NC(=O)c3cccc(F)c3)sc2C[C@@H]2[C@](C)(CO)[C@H](O)CC[C@]21C,i
CC(=O)N[C@@H]1CN(S(=O)(=O)c2sccc2C)C[C@H]1c1ccc(C)o1,i
Cc1ccccc1CNC(=O)CCC[C@@H]1[C@H]2CCCN3CCC[C@@H](CN1Cc1cccnc1)[C@@H]23,i
COCCNc1oc(-c2ccc(OC)cc2)nc1S(=O)(=O)c1ccccc1,i
Cc1c(F)cccc1NC(=O)N1CCC(OC2CCN(Cc3ccccc3)CC2)CC1,i
CN(CC[C@H]1CN(C(=O)c2cccs2)CC[C@H]1CC(=O)O)c1ccccc1,i
O=C(c1ccc(F)cc1)N1CC2CC(C1)[C@H]1CCCC(=O)N1C2 (stereo not given in full),i
NNc1cccc(S(=O)(=O)c2cccc(NN)c2)c1,i
CCOCCCNC(=O)/C=C/c1ccc(OC)cc1,i
Cc1ccsc1C(=O)NCc1cccnc1,i
Cc1cc2oc(=O)cc(CN3CCN(C)CC3)c2cc1C,i
CN(C)CCCNC(=O)c1nc(CC(=O)Nc2cccc3ncccc23)no1,i
Cc1ccccc1OCCOC(=O)CCC(=O)c1ccc(F)cc1,i
CC(=O)N1Cc2ccccc2OC2(CCN(C(=O)c3ccnc(N)c3)CC2)C1,79.4µM*
O=C(CC1CCCO1)NC(c1ccccc1)C1CCCCC1 (stereo not given),i
O=C(COc1ccc2ccc(=O)oc2c1)N(Cc1cccs1)C1CC1,i
